About 83,000 compounds went through this panel and 20% of them were active in at least one assay; those are over-represented in the sample as a whole.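 Results are percent growth after 48 hours of single-concentration exposure. 100 means growth as in untreated cells, lower positive values show inhibition; negative values down to -100 show cell death.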 A number with no mark means an inactive call. The source made the active and inactive calls. How the source made its calls: active means growth percent below 10; inactive means the rest.

The text below walks through data of PubChem BioAssay (NCI).

What all share (experiment): NCI-60 one-dose screen, 48 h (100 = growth as untreated, 0 = no growth, -100 = all killed)
Common to all, as to conditions: 10 µM unless noted

The subject of test [1] is NCI-H23 lung.
Test [2] concerns NCI-H226 lung.
The test system of test [3] is NCI-H322M lung.
Test [4] has as its system HOP-62 NSCLC.
Test [5] deals with NCI-H460 lung.
For test [6], the system named is HOP-92 NSCLC.
Test [7] relates to NCI-H522 lung.
In test [8] the test system is A549/ATCC NSCLC.
For test [9], the system named is 786-0 renal.
For test [10], the system named is COLO 205 colon.

Take `CC(OC(=O)Nc1cccc(Cl)c1)C(=O)O` (stereo not given): the growth was 97.9% in [1]; 96.4% in test [2]; 101% in test [3]; 86.7% in [4]; 108% in test [5]; 92.2% in [6]. In addition, the growth in test [7] is 80.9%; in [8] it was 99.1%; in test [9], 96%; in test [10] it was 113%.
On to `CCOC(CN1CCN(CC(C)C(=O)c2ccccc2)CC1)c1ccccc1` (stereo not given), for which the growth in [1] was 112%; in [2], 91.2%; in test [3] it was 95.5%; in [4], 104%; in test [5], 99.7%; in test [6], 97.5%. Further, the growth is 73.9% in test [7], 96.5% in test [8], 106% in test [9] and 107% in [10].
For the compound `O=C1C=CC(=O)N1CO`, the growth was 124% in test [1]; 113% in test [2]; 117% in test [3]; 115% in test [4]; 123% in test [5]; 120% in [6]. Also, the growth in test [7] is 103%; in test [8], 109%; in test [9] it was 113%; in test [10] it was 149%.
Turning to `CCCCCCCCCCCCCCCC1=NCC[N+]1(CCO)CCO`, the growth is 53.7% in [1]; 73.4% in test [2]; 84.7% in [3]; 57.7% in [4]; 3.37% (active) in [5]; 5.24% (active) in test [6]. Moreover, the growth is 40.8% in test [7], 50% in [8], 55.5% in test [9] and 82.8% in [10].
Consider `COc1ccc(-c2cn(-c3cccc(C(=O)/C=C/c4ccc(O)c(OC)c4)c3)c(=O)[nH]2)cc1`, for which the growth in test [1] is 62.5%; in [2], 93.6%; in [3] it was 64.8%; in test [4], 113%; in test [5], 31.7%; in test [6] it was 22.6%. The growth in [7] is -4.38% (active); in test [8], 31.5%; in test [9] it was 34.5%; in test [10] it was 105%.
With `C=C(C)[C@@H]1CC[C@]2(C)[C@H](CC=C3[C@@H]4C[C@](C)(C(=O)N5CCN(C)CC5)CC[C@]4(C)CC[C@]32C)[C@@]1(C)CCC#N`, the growth in test [1] was 72.5%; in test [2], 69.6%; in [3], 85.1%; in test [4], 63.1%; in [5], 28%; in test [6], 32.7%. Also, the growth in test [7] is 79.8%; in [8], 55.3%; in test [9], 71.5%; in test [10], 45.2%.
With `Clc1ccc2c(c1)-n1cccc1C(c1ccc3ccccc3c1)=NC2`, the growth in test [1] is 74.4%; in [2], 146%; in test [3] it was 122%; in test [4] it was 101%; in [5] it was 96.7%; in [6], 89.6%. Moreover, the growth is 41.3% in test [7], 121% in [8], 88.7% in test [9] and 102% in [10].
For `O=C(NC1CC1)c1ccc(-c2nc3ccc4[nH]ncc4c3c3c2CCCC3)cc1`, the growth in test [1] was 53.3%; in [2] it was 44.7%; in [3] it was 41.7%; in test [4] it was 28.9%; in test [5] it was 41.7%; in [6] it was 71.2%. Further, the growth in test [7] is 18.9%; in test [8] it was 26.3%; in test [9] it was 42.1%; in test [10], 23.6%.
For `CCSc1ccc([C@@H]2[C@@H](O)C(=O)N2c2cc(OC)c(OC)c(OC)c2)cc1`, the growth is 34% in test [1]; 50.7% in test [2]; 39.4% in [3]; 22.6% in test [4]; 5.97% (active) in test [5]; 101% in test [6]. For the same compound, the growth in test [7] was 6.56% (active); in [8] it was 20.8%; in test [9], 14%; in test [10] it was -48.8% (active).
With `CCCCNCCC(O)c1cc2ccc(C(F)(F)F)cc2c2cc(C(F)(F)F)ccc12` (stereo not given), the growth is -75.3% (active) in test [1]; -70.7% (active) in test [2]; -37.6% (active) in [3]; -91.3% (active) in test [4]; -74.5% (active) in test [5]; -80.6% (active) in test [6]. Moreover, the growth in [7] was -83% (active); in test [8], -87.5% (active); in [9] it was -85.3% (active); in test [10], -88.6% (active).
For `CN1CCN(Cc2ccc(NC(=O)c3cncc(C#Cc4ncc5ccccn45)c3)cc2C(F)(F)F)CC1`, the growth was 9.22% (active) in test [1]; -8.28% (active) in [2]; 33.3% in [3]; 16.4% in test [4]; 5.79% (active) in test [5]; -1.18% (active) in [6]. Besides, the growth in test [7] is 18.4%; in [8], 7.74% (active); in [9] it was 3.06% (active); in test [10], -26.5% (active).
With `COc1cc2nccc(Oc3ccc(NC(=O)C4(C(=O)Nc5ccc(F)cc5)CC4)cc3)c2cc1O`, the growth in test [1] is 57.4%; in [2], 67.1%; in test [3] it was 87.7%; in test [4], 57.6%; in [5] it was 48.1%; in test [6] it was 33.4%. The growth in test [7] is 68%; in test [8] it was 56.4%; in test [9], 96.2%; in [10], 91%.
Take `Cc1nc([C@H]2CC[C@H]3[C@@H]4CCC5=CC(=O)CC[C@]5(C)[C@H]4CC[C@]23C)cs1`: the growth in [1] is 49.9%; in test [2] it was 76.9%; in test [3] it was 116%; in test [4] it was 104%; in test [5], 41.5%; in test [6] it was 85%. Besides, the growth in test [7] was 22%; in test [8] it was 63.3%; in test [9] it was 62.7%; in test [10], 97.5%.
